ALR H2O2 inh – inhibitors of human sulfhydryl oxidase ALR. AID 485317. 3.8% of 290,000 active. purified ALR, DTT oxidation, H2O2 HRP-luminol luminescence. P55789. inhibition, % (concentration not given with the values);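 active = mean replicate inhibition above about 79%, with every replicate also reaching it, limit read from the data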
Target sequence (P55789 whole entry, looked up): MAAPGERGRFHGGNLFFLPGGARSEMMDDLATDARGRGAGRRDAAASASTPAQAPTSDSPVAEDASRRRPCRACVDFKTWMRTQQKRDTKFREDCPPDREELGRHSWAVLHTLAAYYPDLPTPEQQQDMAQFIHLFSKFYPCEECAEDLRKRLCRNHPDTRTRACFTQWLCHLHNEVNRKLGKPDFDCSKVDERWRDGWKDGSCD
A3A deaminase – blocks human APOBEC3A ssDNA deamination; inhibition, % at 20 µM; 0.41% of 330,000 active; P31941; recombinant A3A, FAM/TAMRA ssDNA deamination fluorescence;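 active = at least 40% inhibition at 20 µM here, with at most 30% in a related deaminase screen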;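 note: plate controls were A3A with DMSO for no effect and wells lacking A3A enzyme for full effect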
Target sequence (P31941 whole entry, looked up): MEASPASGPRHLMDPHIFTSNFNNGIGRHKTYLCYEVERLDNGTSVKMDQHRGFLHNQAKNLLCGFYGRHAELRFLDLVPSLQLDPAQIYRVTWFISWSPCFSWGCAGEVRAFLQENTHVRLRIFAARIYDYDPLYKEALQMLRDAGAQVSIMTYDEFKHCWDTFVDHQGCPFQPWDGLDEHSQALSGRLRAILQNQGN
rCAG RNA binder – molecules binding r(CAG) RNA repeats. r(CAG) RNA repeat, TO-PRO-1 dye displacement fluorescence. inhibition, % at 3 µM. 1.3% of 370,000 active. AID 651821;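 active = inhibition above the plate cutoff, the mean of all test compounds on that plate plus 3 SD, cut at about 35% in these data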;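 note: 0% = DMSO alone and 100% = 100 µM mitoxantrone as full dye displacement; higher means more dye released from RNA so lower well fluorescence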
PHOSPHO1 inh – inhibitors of human PHOSPHO1 phosphatase. Q8TCT1. recombinant PHOSPHO1, absorbance phosphatase assay. inhibition, % at 13.3 µM. 1.1% of 290,000 active; in the data active = inhibition above about 60%
aDG glyco act – increases alpha dystroglycan glycosylation; Pro5-aDG cells, alpha-DG glycosylation AlphaScreen (IIH6); 0% Pro5, 100% B10-LARGE cell signal; activation, % at 10 µM; 0.22% of 360,000 active;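 active = activation of at least 8% versus controls, or a plate z-score of at least 8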;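 note: Pro5 are CHO cells carrying HIG-tagged alpha-DG that lacks glycosylation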
A3G deaminase – APOBEC3G (human) deaminase inhibition | Q9HC16 | 0.28% of 330,000 active | recombinant A3G, ssDNA deamination FAM/TAMRA fluorescence | AID 493012 | inhibition, % at 20 µM;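 active = inhibition of at least 40% at 20 µM, with no more than 30% in the related APOBEC3A deaminase screen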;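 note: plate controls were DMSO wells with A3G for no effect and wells lacking A3G enzyme for full effect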
* hit, by the source's call; . = no result given. Rows were chosen to be rich in hits. Some 5.4% of all compounds tested hit in one or more screens of this group.

SMILES	ALR H2O2 inh	A3A deaminase	rCAG RNA binder	PHOSPHO1 inh	aDG glyco act	A3G deaminase
Cc1ccccc1-c1ccc(Nc2ccc(N3CCOCC3)cc2)nn1	93*	-5	.	18	0	-6
Cc1cc(C)cc(NC(=S)N2CCN(c3ncccn3)CC2)c1	-4	-3	-5	-29	0	-6
COc1c2ccoc2nc2c(OC)c(O)ccc12	99*	-3	1	3	0	-9
COc1cccc(/C=C/c2[nH]c(=O)[nH]c(=O)c2[N+](=O)[O-])c1O	98*	1	10	35	0	-6
COc1ccc(C2CC(=O)C(c3ccc(Cl)cc3)=CN2Cc2ccccc2)cc1 (configuration not stated)	.	.	5	.	.	.
CCCCCC(=O)Nc1cc(S(=O)(=O)O)cc2cc(S(=O)(=O)O)cc(O)c12	.	.	43*	.	0	.
CCOC(=O)c1[nH]c2ccccc2c1N=CN(CC)CC	99*	0	-6	-46	0	-2
CC(=O)C1=CCC(c2ccccc2)N(S(C)(=O)=O)C1 (configuration not stated)	.	.	1	.	3	.
O=C(Cn1cnc2ccccc2c1=O)NCCC(=O)N1CCN(c2ccccc2)CC1	96*	0	-4	-15	0	-2
Cc1ccc(Cn2cc(CN3[C@H](Cc4ccccc4)COc4cc(Br)ccc4S3(=O)=O)nn2)cc1	.	.	5	.	.	.
COc1ccc(N2CCN(c3nc4ccc(C)cn4c(=O)c3C=O)CC2)cc1	81*	-2	-3	13	0	-6
COc1cc([N+](=O)[O-])ccc1NC(=O)CN1C(=O)NC2(CCCCC2C)C1=O (configuration not stated)	.	.	4	.	0	.
O=C1OC(Nc2ccc3c(c2)OCO3)c2ccccc21 (configuration not stated)	99*	2	1	-6	1	32
CCCc1cc(C(=O)N2CCCC(N3CCN(c4ccc(F)cc4)CC3)C2)no1 (configuration not stated)	98*	-11	-7	47	0	-8
O=C(c1ccc2c(c1)C(=O)NC2=O)c1ccc2c(c1)C(=O)NC2=O	.	.	1	.	.	.
COc1ccc(CNc2cccc3[nH]c(C(F)(F)F)nc23)cc1	1	-4	42*	-14	0	-7
COc1ccc(CN(C)C(=O)C2CCCN(c3nc4ccccc4o3)C2)cc1 (configuration not stated)	.	.	-2	.	.	.
Cc1ccc(CN2C(=O)C(CC(C)C)Nc3ncnc(N4CCCCC4)c32)cc1 (configuration not stated)	.	.	0	.	0	.
C=CCCN1[C@@H](Cc2ccccc2)COc2ccccc2S1(=O)=O	.	.	2	.	.	.
O=C(CCCN1C(=O)/C(=C\c2ccco2)SC1=S)Nc1ccc2ccccc2c1	42	10	31	-1	0	-3
O=[N+]([O-])c1ccc(CSC2=NCCS2)cc1	99*	-9	-2	14	0	-7
CCCCNS(=O)(=O)/C=C/c1cc2c(cc1CNC(=O)OC(C)(C)C)OCO2	.	.	1	.	.	.
O=C(CCN1CCC(c2ccccc2)C1)c1ccccc1 (configuration not stated)	10	-1	.	44	0	-3
COC(=O)N1C[C@H](Oc2cccc3ccccc23)[C@H]2C[C@@H]1c1ccccc1O2	.	.	3	.	.	.
Cc1ccc(NS(=O)(=O)c2cc([N+](=O)[O-])ccc2NNC(=S)Nc2cccc(Cl)c2)c(C)c1	15	.	.	-76	-1	.
SMILES	ALR H2O2 inh	A3A deaminase	rCAG RNA binder	PHOSPHO1 inh	aDG glyco act	A3G deaminase
Cc1nc2sccn2c(=O)c1S(=O)(=O)N1CCN(c2ccc(F)cc2)CC1	95*	3	-1	28	0	-2
COc1ccc(S(=O)(=O)Nc2ccc(S(=O)(=O)N3CCCCC3)cc2)cc1	97*	-3	16	32	0	-3
Cc1ccccc1CS(=O)(=O)Cc1ccc(C(=O)Nc2ccc(F)cc2F)o1	.	.	3	.	.	.
CCCCCCCCN1C(=O)[C@@H](CC(=O)N2CCC(c3ccccc3)CC2)C[C@@]2(C(=O)OC)C1=C[C@H](COCc1ccccc1)O[C@@H]2C	.	.	7	.	.	.
COc1ccc(OC)c(NC(=O)Nc2nc(C(C)N)cs2)c1 (configuration not stated)	.	.	9	.	0	.
Cn1c(=O)c2[nH]c(N=Nc3ccc(N)cc3N)nc2n(C)c1=O	86*	0	1	16	0	-4
Cc1cc(C)nc(Sc2nc(Cl)nc(N(c3ccccc3)c3ccccc3)n2)n1	54	-5	-4	83*	0	4
